Experimental data reported in PMC7826789 (International Journal of Molecular Sciences, 2021).

How the values were obtained:
Conditions in all cases: Compound Concentration (nM):1000
JNK1 = system: T1, JNK1
T1 construct: gene MAPK8

JNK2 = system: T2, JNK2
T2 construct: gene MAPK9

JNK3 = system: T3, JNK3
T3 construct: gene MAPK10

KIT(A829P) = system: KIT(A829P)
KIT(D816H) = system: KIT(D816H)
KIT(D816V) = system: KIT(D816V)
KIT(L576P) = system: KIT(L576P)
KIT(V559D) = system: KIT(V559D)
KIT(V559D,T670I) = system: KIT(V559D,T670I)
KIT(V559D,V654A) = system: KIT(V559D,V654A)
KIT-autoinhibited = system: KIT-autoinhibited
KIT = system: KIT
LATS1 = system: LATS1
LATS2 = system: LATS2
LCK = system: LCK
LIMK1 = system: LIMK1
LIMK2 = system: LIMK2
LKB1 = system: T4, LKB1
T4 construct: gene STK11

LOK = system: T5, LOK
T5 construct: gene STK10

LRRK2(G2019S) = system: LRRK2(G2019S)
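Further: KINOMEscan scanMAX binding as percent activity remaining versus control; lower means stronger binding.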

Row | SMILES | Percent Control (JNK1) [%] | Percent Control (JNK2) [%] | Percent Control (JNK3) [%] | Percent Control (KIT(A829P)) [%] | Percent Control (KIT(D816H)) [%] | Percent Control (KIT(D816V)) [%] | Percent Control (KIT(L576P)) [%] | Percent Control (KIT(V559D)) [%] | Percent Control (KIT(V559D,T670I)) [%] | Percent Control (KIT(V559D,V654A)) [%] | Percent Control (KIT-autoinhibited) [%] | Percent Control (KIT) [%] | Percent Control (LATS1) [%] | Percent Control (LATS2) [%] | Percent Control (LCK) [%] | Percent Control (LIMK1) [%] | Percent Control (LIMK2) [%] | Percent Control (LKB1) [%] | Percent Control (LOK) [%] | Percent Control (LRRK2(G2019S)) [%]
1 | Cl.O=S1CCN(Cc2ccc(-c3ccc4ncnc(Nc5ccc(OCc6ccccc6)c(F)c5)c4c3)o2)CC1 [GW576924A] | 100 | 100 | 100 | 100 | 100 | 100 | 100 | 100 | 94 | 100 | 100 | 100 | 100 | 100 | 100 | 100 | 100 | 100 | 100 | 100
2 | COc1cc(C)c(N(C)C(=O)CN(C)C)cc1Nc1nc(Nc2cccc(F)c2C(N)=O)c2cc[nH]c2n1 [GSK2219385] | 88 | 74 | 83 | 100 | 60 | 81 | 100 | 100 | 100 | 93 | 100 | 100 | 100 | 80 | 100 | 100 | 96 | 83 | 100 | 8.8
3 | NS(=O)(=O)c1ccc(N/N=C2\C(=O)Nc3ccc(C(=O)NCc4ccncc4)cc32)cc1 [GW300657X] | 55 | 40 | 38 | 47 | 14 | 61 | 83 | 87 | 89 | 100 | 99 | 87 | 100 | 67 | 100 | 100 | 90 | 100 | 100 | 89
4 | Nc1ncnc2occ(-c3ccc(NC(=O)Nc4cc(C(F)(F)F)ccc4F)cc3)c12 [GW770249X] | 99 | 9.2 | 100 | 7.5 | 32 | 14 | 0 | 0 | 0.5 | 7.5 | 31 | 0 | 100 | 91 | 25 | 100 | 94 | 83 | 0.4 | 81
5 | COc1cccc(-n2ncc3c(N/N=C/c4ccncc4)ncnc32)c1 [GW784752X] | 99 | 83 | 96 | 100 | 46 | 100 | 84 | 89 | 38 | 100 | 100 | 91 | 100 | 100 | 35 | 99 | 100 | 100 | 100 | 96
6 | CCn1c(-c2nonc2N)nc2c(C#CC(C)(C)O)nc(OCCNC)cc21.Cl [GSK949675] | 97 | 100 | 96 | 98 | 22 | 13 | 100 | 100 | 100 | 100 | 100 | 100 | 65 | 11 | 100 | 100 | 100 | 70 | 100 | 100
7 | CCS(=O)(=O)c1ccc(OC)c(Nc2ncc(-c3cccc(F)c3)o2)c1 [GW621970X] | 69 | 92 | 94 | 63 | 51 | 39 | 3 | 4.8 | 35 | 90 | 14 | 13 | 94 | 100 | 25 | 100 | 100 | 100 | 100 | 100
8 | C/C(Nc1ccc(S(N)(=O)=O)cc1)=C1/C(=O)Nc2ccccc21 [GW335962X] | 32 | 31 | 30 | 76 | 73 | 92 | 90 | 100 | 80 | 87 | 28 | 99 | 100 | 83 | 91 | 100 | 94 | 86 | 79 | 47
9 | COC(=O)Nc1nc2ccc(Oc3ccc(NC(=O)Nc4cc(C(F)(F)F)ccc4F)cc3)cc2s1.Cl [GW693917A] | 87 | 60 | 79 | 1.9 | 39 | 61 | 0 | 0.2 | 2.5 | 20 | 87 | 0.5 | 100 | 80 | 2.2 | 43 | 62 | 100 | 0.6 | 74
10 | Cl.c1ccc(Cc2nc3ccc(Nc4ncnc5ccccc45)cc3[nH]2)cc1 [GR269666A] | 91 | 100 | 100 | 100 | 100 | 100 | 100 | 91 | 100 | 85 | 100 | 94 | 100 | 100 | 88 | 100 | 100 | 100 | 100 | 100
